Here are results for eleven molecules from ChEMBL document CHEMBL3988442, “University of Dundee, Small-Polar-MMV Screening Library” (2021).

What all share (parameters): scale not given: direction of the effect not stated beside the values
Assay [1] has as its target Protein translocase subunit SecA (Escherichia coli (strain K12)) (UniProt P10408). The experiment in a line: Assay to Identify E. coli SecA ATPase Inhibitors. Format: functional. The note with it: 30 µM.
The target of assay [2] is T1, Ubiquitin-activating enzyme e1, putative (Leishmania donovani (strain BPK282A1)) (UniProt E9BSI1).
T1 sequence (whole entry): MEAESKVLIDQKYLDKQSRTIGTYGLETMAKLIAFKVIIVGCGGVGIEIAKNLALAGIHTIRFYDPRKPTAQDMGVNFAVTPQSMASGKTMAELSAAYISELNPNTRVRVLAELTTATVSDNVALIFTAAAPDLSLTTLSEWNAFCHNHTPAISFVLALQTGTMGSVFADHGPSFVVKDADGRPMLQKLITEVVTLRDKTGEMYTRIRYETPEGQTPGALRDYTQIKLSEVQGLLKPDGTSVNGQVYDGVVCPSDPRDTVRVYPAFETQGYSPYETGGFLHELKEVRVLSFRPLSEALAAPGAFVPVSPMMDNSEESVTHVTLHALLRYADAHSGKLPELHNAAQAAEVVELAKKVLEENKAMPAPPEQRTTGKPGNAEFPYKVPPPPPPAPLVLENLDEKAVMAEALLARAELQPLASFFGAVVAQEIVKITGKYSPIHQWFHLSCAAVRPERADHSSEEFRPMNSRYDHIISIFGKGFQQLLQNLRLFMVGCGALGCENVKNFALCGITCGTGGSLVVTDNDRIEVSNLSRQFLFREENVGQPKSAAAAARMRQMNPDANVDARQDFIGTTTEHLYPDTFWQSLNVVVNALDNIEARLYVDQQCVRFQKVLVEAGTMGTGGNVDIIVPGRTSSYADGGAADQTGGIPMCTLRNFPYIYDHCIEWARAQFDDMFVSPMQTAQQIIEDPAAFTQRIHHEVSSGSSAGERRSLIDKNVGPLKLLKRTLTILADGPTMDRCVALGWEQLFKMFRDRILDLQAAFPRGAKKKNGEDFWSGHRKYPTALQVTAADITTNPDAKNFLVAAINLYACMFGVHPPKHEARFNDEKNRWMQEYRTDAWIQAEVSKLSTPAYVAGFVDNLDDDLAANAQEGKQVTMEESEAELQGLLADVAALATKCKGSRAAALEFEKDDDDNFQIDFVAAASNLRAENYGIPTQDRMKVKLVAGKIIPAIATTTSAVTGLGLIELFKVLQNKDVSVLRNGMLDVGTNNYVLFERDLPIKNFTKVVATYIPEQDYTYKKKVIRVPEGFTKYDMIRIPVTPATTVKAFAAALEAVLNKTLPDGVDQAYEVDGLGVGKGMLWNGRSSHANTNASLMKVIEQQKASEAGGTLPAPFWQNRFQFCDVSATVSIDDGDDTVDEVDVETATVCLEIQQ
Briefly: Leishmania donovani Ubiquitin Activating Enzyme (LdE1). The format is functional. The note with it: 30 µM.

Assay [3] concerns the target AMP-activated protein kinase, AMPK (Homo sapiens) (UniProt P54646+O43741+P54619+Q9UGJ0+Q9Y478+Q13131+Q9UGI9). Briefly: AMP-dependent Kinase enzyme assay. An in vitro enzyme assay that detects ADP turnover that is directly proportional to AMPK activity. This uses naive AMPK that is activated during the assay with MK-8722. The format is functional. Conditions: 30 µM.
The target in assay [4] is Sialic acid-binding Ig-like lectin 9 (Homo sapiens) (UniProt Q9Y336). The experiment in a line: Hs-Siglec9 ALPHAscreen SOP 20170721. Conditions: 10 µM.
Chain of Sialic acid-binding Ig-like lectin 9 (Homo sapiens) (Q9Y336 whole entry): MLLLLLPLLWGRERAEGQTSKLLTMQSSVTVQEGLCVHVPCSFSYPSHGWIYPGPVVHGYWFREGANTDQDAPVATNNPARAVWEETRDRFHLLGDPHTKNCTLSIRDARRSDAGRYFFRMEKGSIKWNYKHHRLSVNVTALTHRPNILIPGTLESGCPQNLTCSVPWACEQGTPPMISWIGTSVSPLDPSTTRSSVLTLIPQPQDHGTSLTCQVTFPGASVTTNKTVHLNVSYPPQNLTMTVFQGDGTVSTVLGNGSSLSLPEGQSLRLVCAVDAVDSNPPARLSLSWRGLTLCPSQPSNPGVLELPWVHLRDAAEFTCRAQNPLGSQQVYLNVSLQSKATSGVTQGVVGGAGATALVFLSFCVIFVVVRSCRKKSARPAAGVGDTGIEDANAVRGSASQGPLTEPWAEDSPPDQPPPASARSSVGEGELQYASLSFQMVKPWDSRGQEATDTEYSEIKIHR
The subject of a further assay is Trypanosoma cruzi. Briefly: Trypanosoma cruzi phosphomannomutase and mannose-1-phosphate guanylyltransferase assay. The note with it: 10 µM. Format: functional.
Assay [5] addresses T2, Arginase-2, mitochondrial (Homo sapiens) (UniProt P78540).
T2 sequence (whole entry): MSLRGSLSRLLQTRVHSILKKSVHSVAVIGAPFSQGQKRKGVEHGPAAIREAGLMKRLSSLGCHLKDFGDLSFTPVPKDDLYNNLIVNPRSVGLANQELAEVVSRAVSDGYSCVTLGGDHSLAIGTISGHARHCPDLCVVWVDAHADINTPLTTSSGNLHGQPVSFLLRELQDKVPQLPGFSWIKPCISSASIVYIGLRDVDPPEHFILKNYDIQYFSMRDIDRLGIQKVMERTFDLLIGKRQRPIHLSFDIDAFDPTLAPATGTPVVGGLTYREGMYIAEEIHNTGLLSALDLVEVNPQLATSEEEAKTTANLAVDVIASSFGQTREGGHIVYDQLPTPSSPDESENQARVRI
The experiment in a line: in vitro enzyme assay to detect the production of urea directly proportional to the activity of Arginase II. Note: in the data most compounds retested in dose-response had high values. The format is functional. Conditions: 33.3 µM.

For assay [6], the target named is T3, Proteasome subunit beta (Trypanosoma cruzi) (UniProt O96673).
T3 sequence (whole entry): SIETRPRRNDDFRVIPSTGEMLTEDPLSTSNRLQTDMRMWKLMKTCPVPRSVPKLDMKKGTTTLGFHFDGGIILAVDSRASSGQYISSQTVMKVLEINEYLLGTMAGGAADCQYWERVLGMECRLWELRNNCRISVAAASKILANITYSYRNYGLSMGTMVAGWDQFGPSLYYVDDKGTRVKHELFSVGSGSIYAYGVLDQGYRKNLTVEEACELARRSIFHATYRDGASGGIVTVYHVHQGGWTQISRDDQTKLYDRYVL
Briefly: Trypanosoma cruzi proteasome chymotrypsin-like activity (TcProtChymo) assay. Note: in the data most compounds retested in dose-response had high values. Format: functional. Conditions: 9.37 µM.

The species entered for the next assay is Homo sapiens. The experiment in a line: To identify inhibition of the IFN signalling (Jak-Stat) pathway via expression of an eGFP reporter gene under the control of an IFN-stimulated response element (ISRE) containing MxA promoter. Format: functional. The note with it: 30 µM. On the technique in general: In a reporter assay the amount or activity of a reporter protein is the signal.

Assay [7] deals with T4, Tyrosyl-tRNA synthetase, putative (Trypanosoma cruzi (strain CL Brener)) (UniProt Q4DSP6).
T4 sequence (whole entry): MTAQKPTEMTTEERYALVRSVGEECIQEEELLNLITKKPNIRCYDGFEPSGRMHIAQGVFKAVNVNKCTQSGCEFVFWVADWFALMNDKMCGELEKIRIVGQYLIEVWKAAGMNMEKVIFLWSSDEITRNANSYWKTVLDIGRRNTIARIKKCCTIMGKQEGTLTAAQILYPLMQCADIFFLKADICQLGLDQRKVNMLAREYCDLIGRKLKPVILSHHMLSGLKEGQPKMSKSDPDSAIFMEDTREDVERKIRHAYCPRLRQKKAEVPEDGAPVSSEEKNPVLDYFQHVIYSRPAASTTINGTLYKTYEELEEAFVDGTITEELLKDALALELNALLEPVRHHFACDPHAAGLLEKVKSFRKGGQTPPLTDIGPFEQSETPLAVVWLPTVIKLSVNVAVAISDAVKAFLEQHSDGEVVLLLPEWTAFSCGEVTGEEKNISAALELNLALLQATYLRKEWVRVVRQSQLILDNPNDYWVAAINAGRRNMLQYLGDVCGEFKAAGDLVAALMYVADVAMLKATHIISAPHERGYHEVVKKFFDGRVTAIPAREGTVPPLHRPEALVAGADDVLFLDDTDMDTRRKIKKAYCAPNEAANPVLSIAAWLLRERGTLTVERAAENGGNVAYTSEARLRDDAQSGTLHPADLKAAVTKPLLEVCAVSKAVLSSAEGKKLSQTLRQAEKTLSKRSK
Briefly: Trypanosoma cruzi tyrosyl tRNA synthetase (TcYRS) _High Tyrosine SOP. Note: in the data most compounds retested in dose-response had high values. Format: functional. The note with it: 30 µM.

Assay [8] deals with T4, Tyrosyl-tRNA synthetase, putative (Trypanosoma cruzi (strain CL Brener)). Briefly: Trypanosoma cruzi tyrosyl tRNA synthetase (TcYRS) SOP. Format: functional. The note with it: 30 µM.
The target in assay [9] is Chromo domain-containing protein 1 (Saccharomyces cerevisiae (strain ATCC 204508 / S288c) (Baker's yeast)) (UniProt P32657). Briefly: ScCHD-1 Enzyme Inhibition Assay. Note: in the data most compounds retested in dose-response had high values. Format: functional. Conditions: 30 µM.
Chain of Chromo domain-containing protein 1 (Saccharomyces cerevisiae (strain ATCC 204508 / S288c) (Baker's yeast)) (P32657 whole entry, the tested form may be a part): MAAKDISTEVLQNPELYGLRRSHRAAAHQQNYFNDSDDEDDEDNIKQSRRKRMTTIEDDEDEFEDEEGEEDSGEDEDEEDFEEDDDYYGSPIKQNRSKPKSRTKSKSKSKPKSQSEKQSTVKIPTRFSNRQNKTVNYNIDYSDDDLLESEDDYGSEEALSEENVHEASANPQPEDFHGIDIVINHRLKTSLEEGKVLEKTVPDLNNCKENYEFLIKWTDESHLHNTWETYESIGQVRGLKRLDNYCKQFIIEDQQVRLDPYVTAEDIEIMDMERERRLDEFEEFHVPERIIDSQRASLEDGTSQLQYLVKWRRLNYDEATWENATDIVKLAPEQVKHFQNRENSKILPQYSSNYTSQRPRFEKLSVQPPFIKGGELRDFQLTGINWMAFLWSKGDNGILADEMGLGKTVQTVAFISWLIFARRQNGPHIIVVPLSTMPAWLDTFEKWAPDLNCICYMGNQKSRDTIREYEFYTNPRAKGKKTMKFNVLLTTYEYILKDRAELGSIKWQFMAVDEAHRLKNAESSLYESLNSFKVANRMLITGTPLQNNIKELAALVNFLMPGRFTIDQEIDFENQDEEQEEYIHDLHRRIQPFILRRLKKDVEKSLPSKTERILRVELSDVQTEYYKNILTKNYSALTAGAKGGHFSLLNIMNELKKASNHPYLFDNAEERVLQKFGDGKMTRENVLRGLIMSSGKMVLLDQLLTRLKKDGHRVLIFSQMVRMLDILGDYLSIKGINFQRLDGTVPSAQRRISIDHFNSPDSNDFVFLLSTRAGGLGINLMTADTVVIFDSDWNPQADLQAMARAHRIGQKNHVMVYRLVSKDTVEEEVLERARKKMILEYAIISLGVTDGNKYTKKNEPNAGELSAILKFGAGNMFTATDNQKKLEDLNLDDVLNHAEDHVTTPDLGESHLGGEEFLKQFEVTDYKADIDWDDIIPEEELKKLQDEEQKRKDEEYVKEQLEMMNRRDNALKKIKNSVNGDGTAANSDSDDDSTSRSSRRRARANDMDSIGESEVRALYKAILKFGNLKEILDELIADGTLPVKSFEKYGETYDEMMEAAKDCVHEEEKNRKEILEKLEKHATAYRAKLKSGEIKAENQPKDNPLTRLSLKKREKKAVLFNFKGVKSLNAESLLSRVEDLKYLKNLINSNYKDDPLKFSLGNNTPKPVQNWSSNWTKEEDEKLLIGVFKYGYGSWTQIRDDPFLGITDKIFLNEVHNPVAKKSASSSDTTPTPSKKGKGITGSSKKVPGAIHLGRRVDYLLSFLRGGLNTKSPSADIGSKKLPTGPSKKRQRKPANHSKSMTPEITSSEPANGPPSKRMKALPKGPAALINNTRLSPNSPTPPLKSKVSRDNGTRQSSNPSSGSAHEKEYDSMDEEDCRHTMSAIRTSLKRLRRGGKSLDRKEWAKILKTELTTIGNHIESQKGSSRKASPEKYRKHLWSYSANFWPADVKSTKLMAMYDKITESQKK

Each structure is given as a SMILES string. For some of these results: Potency and affinity values are given separately.

Chain of Protein translocase subunit SecA (Escherichia coli (strain K12)) (P10408 whole entry): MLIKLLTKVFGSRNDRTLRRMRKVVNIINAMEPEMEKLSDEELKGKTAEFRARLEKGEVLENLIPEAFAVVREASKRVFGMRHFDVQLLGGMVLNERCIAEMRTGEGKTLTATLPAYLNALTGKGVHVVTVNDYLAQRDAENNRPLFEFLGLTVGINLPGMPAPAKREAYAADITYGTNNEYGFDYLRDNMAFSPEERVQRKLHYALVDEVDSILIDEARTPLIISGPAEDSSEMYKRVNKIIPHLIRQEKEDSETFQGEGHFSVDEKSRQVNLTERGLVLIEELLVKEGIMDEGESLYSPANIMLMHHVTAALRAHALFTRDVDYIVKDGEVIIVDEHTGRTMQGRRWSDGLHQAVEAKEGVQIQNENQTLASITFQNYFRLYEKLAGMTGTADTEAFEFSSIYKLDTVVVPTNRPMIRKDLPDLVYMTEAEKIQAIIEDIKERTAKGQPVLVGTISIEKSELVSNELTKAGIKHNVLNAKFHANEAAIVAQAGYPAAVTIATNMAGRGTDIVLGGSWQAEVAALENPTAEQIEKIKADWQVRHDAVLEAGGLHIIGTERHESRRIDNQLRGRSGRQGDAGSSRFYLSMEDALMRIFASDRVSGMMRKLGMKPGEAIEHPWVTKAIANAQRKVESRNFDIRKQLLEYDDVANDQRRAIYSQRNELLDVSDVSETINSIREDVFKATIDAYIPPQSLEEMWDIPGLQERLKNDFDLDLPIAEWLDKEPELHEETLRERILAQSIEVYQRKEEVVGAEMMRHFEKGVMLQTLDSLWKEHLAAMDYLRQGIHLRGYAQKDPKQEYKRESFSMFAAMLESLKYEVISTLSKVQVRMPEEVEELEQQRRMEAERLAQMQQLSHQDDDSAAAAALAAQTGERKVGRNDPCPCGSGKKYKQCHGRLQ

With `O=C(NC1(c2cccc(F)c2)CCOCC1)c1ccoc1`, the Percent Effect is -5.15% in [1]; 5.2% in [2]; -0.889% in assay [3]; 5.11% in assay [4]; 2.46% with Trypanosoma cruzi; -6.9% in assay [5]. Moreover, the Percent Effect in [6] was 1.33%; in the assay filed under Homo sapiens, -3.68%; in [7] it was 2.15%; in assay [8] it was 8.64%; in assay [9], -3.25%.

`CNc1cncc(C2CCCN(S(C)(=O)=O)C2)n1` (stereo unspecified): the Percent Effect was -1.57% in [1]; -1.35% in [2]; 13.3% in [3]; 2.54% in assay [4]; -6.92% in the assay with Trypanosoma cruzi; 3.48% in assay [5]. Also, the Percent Effect is 17% in [6]; 23.6% in the assay listed under Homo sapiens; 1.07% in assay [7]; 6.49% in [8]; -15.8% in assay [9].

On to `COc1ccc(-n2ccc(C(=O)N3CCC(C(N)=O)C3)n2)cc1` (stereo unspecified), for which the Percent Effect in assay [1] was -7.71%; in assay [2], 8.11%; in assay [3] it was -1.34%; in [4], 6.17%; in the assay with Trypanosoma cruzi, -4.55%; in assay [5] it was 1.29%. For the same molecule, the Percent Effect was -1.44% in assay [6]; 16.4% in the assay listed under Homo sapiens; 2.97% in assay [7]; 3.66% in [8]; -1.19% in assay [9].

Consider `CCc1cnc2c(c1Nc1ccncc1)c(=O)n(C)c(=O)n2C`, for which the Percent Effect was 0.799% in [1]; 18.2% in assay [2]; 5.71% in assay [3]; -13.1% in assay [4]; 2.27% in the assay on Trypanosoma cruzi; 1.94% in assay [5]. The Percent Effect was 14.6% in [6]; 35.5% in the assay filed under Homo sapiens; 7.41% in assay [7]; 14.1% in assay [8]; -10.9% in assay [9].

Take `Cc1noc(C)c1CNC(=O)N1CCC(CO)CC1`: the Percent Effect in assay [1] was -1.26%; in assay [2], 13.7%; in [3], -4.05%; in assay [4], 6.04%; with Trypanosoma cruzi it was 2.18%; in assay [5], -1.2%. In addition, the Percent Effect in assay [6] is 7.62%; in the assay listed under Homo sapiens, 23.9%; in assay [7] it was 7.29%; in [8] it was 16.1%; in assay [9] it was -0.505%.

On to `COc1ccc(CN2C[C@@H]3CCCO[C@@H]3[C@H](NS(C)(=O)=O)C2)cc1`, for which the Percent Effect in assay [1] is 0.295%; in assay [2], 13.3%; in assay [3] it was -2.32%; in assay [4] it was 4.91%; with Trypanosoma cruzi it was 2.9%; in assay [5] it was -48.2%. In addition, the Percent Effect in [6] was 5.13%; in the assay filed under Homo sapiens, -24.2%; in assay [7], 6.25%; in [8], 25%; in assay [9], -6.84%.

On to `CN(C)C(=O)N1C[C@H]2CN(Cc3cccc(F)c3)C(=O)[C@H]2C1`, for which the Percent Effect was -4.01% in assay [1]; 10.8% in assay [2]; 7.46% in assay [3]; -7.24% in assay [4]; -4.2% in the assay on Trypanosoma cruzi; 0.955% in [5]. Also, the Percent Effect in assay [6] is 20.9%; in the assay listed under Homo sapiens, 4.49%; in assay [7], 0%; in [8], -7.69%; in assay [9], -1.2%.

With `N#CCCN(C(=O)CN1CCCC1c1ccsc1)c1ccccc1F` (stereo unspecified), the Percent Effect in assay [1] is -3.56%; in assay [2], -18.9%; in [3], -2.34%; in assay [4] it was -0.732%; in the assay on Trypanosoma cruzi, -2.51%; in [5], -8.69%. The Percent Effect in [6] was -0.718%; in the assay listed under Homo sapiens, 16.7%; in [7] it was 3.96%; in assay [8], 1.22%; in [9], 21.4%.

Regarding `COc1ncccc1C(=O)N1CCCC(c2cc(C)[nH]n2)C1` (stereo unspecified), the Percent Effect in [1] is -4.92%; in assay [2], 0%; in assay [3], -0.772%; in assay [4], -1.9%; in the assay on Trypanosoma cruzi, -0.66%; in assay [5] it was -0.802%. In addition, the Percent Effect in assay [6] was 1.8%; in the assay listed under Homo sapiens, 10.4%; in assay [7], 1.48%; in assay [8], -6.17%; in assay [9] it was 1.58%.

For `COc1ccc(CN2CCc3ncnc(OC(C)C)c3CC2)cc1`, the Percent Effect in assay [1] was 2.24%; in assay [2], 10.7%; in assay [3], 7.06%; in assay [4], -5.75%; with Trypanosoma cruzi, -6.37%; in assay [5] it was -53.9%. The Percent Effect in assay [6] is 16.2%; in the assay listed under Homo sapiens it was 19%; in assay [7], -14.6%; in [8] it was 0%; in [9], -4.41%.

As to `Cn1cnc(S(=O)(=O)N2CCCC2)c1Cl`, the Percent Effect is -1.75% in assay [1]; 4.17% in assay [2]; -5.49% in [3]; -0.277% in [4]; 1.46% in the assay with Trypanosoma cruzi; 13.2% in assay [5]. Besides, the Percent Effect in assay [6] was 15.4%; in the assay listed under Homo sapiens it was -29.7%; in assay [7] it was 3.16%; in assay [8], 10.3%; in assay [9], -2.89%.
